High-throughput results as filed in PubChem.
KB-3-1 cytotox: KB-3-1 parental cell cytotoxicity. KB-3-1 viability, CellTiter-Glo ATP luminescence, 72 h. 400,000 tested, 1.4% active. Potency, µM (series often up to 46.1 µM), usual class: cytotoxic. AID 1347075; further: on the % scale 0 is the no-effect control and ±100 the full control effect; nearly all actives have a fitted effect of over 60% in size
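Cells are dispensed, compounds pinned in, plates held at 37 °C for 72 h, then CellTiter-Glo is added and luminescence read after 10 minutes. Cell line: parental KB-3-1 in phenol-red-free DMEM, 10% FBS.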
HT1080-NT tox: kills 2HG-producing HT-1080-NT fibrosarcoma cells. HT-1080-NT fibrosarcoma viability, CellTiter-Glo ATP luminescence, 48 h. Potency, µM (titrated, usually from 46.1 µM), without a hit: top-dose activity, negative = less viability, usual class: cytotoxic. 360,000 tested, 1.6% active;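 further: NT is the 2HG producing partner of a matched IDH1 knockdown line; 0% = DMSO-treated cells and -100% = media-only wells without cells; nearly all actives have a fitted effect of over 55% in size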
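Read-out is CellTiter-Glo luminescence after 10 minutes at room temperature, following 48 hours' compound treatment of HT-1080-NT cells (750 cells/well, RPMI, 5% FBS, 37 degrees C).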
HT1080 IDH1KD tx: HT-1080 IDH1 knockdown cell toxicity (counter line); HT-1080 IDH1 knockdown viability, ATP luminescence, 48 h; 360,000 tested, 2% active; Potency, µM (series often up to 46.1 µM), without a hit: top-dose activity, negative = toxicity, hits mostly cytotoxic;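 further: 0% = DMSO wells and -100% = cell-free medium wells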
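Viability of IDH1-knockdown HT-1080 fibrosarcoma cells was assessed by CellTiter-Glo after 48 h at 37 °C with titrated compound; concentration-effect curves were classified by fit quality and response size.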
KB-V1 cytotox: KB-V1 MDR subline cytotoxicity; KB-V1 MDR cells viability, CellTiter-Glo, 72 h; Potency, µM (series often up to 46.1 µM), usual class: cytotoxic; 400,000 tested, 3.4% active; AID 1347076; further: on the % scale 0 is the no-effect control and ±100 the full control effect; nearly all actives have a fitted effect of over 60% in size
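Following 72 h at 37 degrees C with compound, KB-V1 cell viability was read by CellTiter-Glo luminescence, medium being phenol-red-free DMEM plus 10% FBS; concentration-response parameters came from normalized, curve-fitted qHTS data.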
SW480 rereplic: DNA re-replication induction in SW480 cells. SW480 DNA re-replication, Hoechst DNA content imaging, 48 h. Potency, µM (top dose mostly 46.1 µM), without a hit: at the highest dose re-replication activation, actives largely listed as activators. 340,000 tested, 1.8% active. AID 624297; further: % of control where 0% means no effect; nearly all actives have a fitted effect of over 55% in size
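First, 250 cells per well were seeded. Next, compound or vehicle (23 nL) was pinned in, plates sat 48 hr at 37 C. Finally Hoechst was added for 40 min before fluorescence scanning.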
MCF10A rereplic: induces DNA re-replication in MCF 10a normal breast cells; AID 624296; 350,000 tested, 2.9% active; MCF 10A DNA re-replication, Hoechst nuclear intensity, 48 h; Potency, µM (series often up to 46.1 µM), for the others: at the highest dose activity, positive = re-replication, actives largely listed as activators; further: % of control where 0% means no effect; nearly all actives have a fitted effect of over 50% in size
Starred values were filed as active, the others as inactive; i = inactive; ? = inconclusive; . = no result shown; [ ] = another dose, or the depositor's remark. The list is not random: actives were taken first. Their share in the collection is about 8%. The call rests on the fitted dose curve; in most records, active means well fitted curve in the direction sought with a large enough effect; inconclusive means small, poorly fitted or top-dose-only effect, or another doubt; inactive means no such curve, though single readings can be large; an effect the other way counts as inactive or inconclusive. Potency means the concentration at half of the fitted maximal effect.

SMILES	KB-3-1 cytotox	HT1080-NT tox	HT1080 IDH1KD tx	KB-V1 cytotox	SW480 rereplic	MCF10A rereplic
COc1ccccc1OCC(=O)NC1CCCCCC1	i	17%	4%	?	-2%	1%
CCOC(=O)c1c(C)[nH]c(C(=O)OC(C(=O)N(C)C)c2ccccc2)c1C (centres undefined)	?	.	.	i	.	.
COC(=O)c1ccccc1NC(=O)CCCS(=O)(=O)c1nc(-c2ccccc2OC)cc(C(F)(F)F)n1	i	.	.	i	.	.
COc1ccc(C(=O)Nc2nc3cc4c(cc3s2)OCCO4)c(OC)c1	i	-4%	1%	i	16%	4.1µM*
COc1ccc(CNCCNC(=O)c2nonc2N)cc1OC	i	2%	2%	i	-3%	16%
Cc1cc(C)cc(NC(=O)Cn2c(=O)oc3cc(S(=O)(=O)N4CCC(C)CC4)ccc32)c1	i	?	?	i	?	16µM*
COc1ccc(C=C(c2nc3ccccc3s2)c2nc3ccccc3s2)cc1O	i	?	?	?	?	13µM*
O=c1[nH]c(CSc2ccccn2)nc2c1cnn2-c1ccccc1	i	0%	1%	21µM*	-4%	-1%
CCCN1CCN(C(=O)Cn2ncc3c4ccccc4n(Cc4cccc(Cl)c4)c3c2=O)CC1	i	.	.	i	.	.
CN=C1S/C(=C\c2ccc(Cl)cc2)C(=O)N1C	i	12%	13%	i	23µM*	?
CCS(=O)(=O)N1CCCc2cc(C(=O)Nc3cc([N+](=O)[O-])ccc3C)ccc21	i	.	.	?	.	.
Cc1cccc(N(C)S(=O)(=O)c2ccc(-c3cc(C)no3)s2)c1	?	?	0.58µM*	?	0.82µM*	?
O=C(CSc1nc2ccc(Nc3nc(N4CCOCC4)nc(N4CCOCC4)n3)cc2s1)Nc1ccccc1F	13µM*	7%	4%	2.6µM*	2.9µM*	2.1µM*
CCN(CC)CCCNc1ncnc2ccccc12	i	1%	-5%	i	-5%	11%
Cc1ccc2nc(-c3ccc(Cl)cc3)c(Cc3ccccc3C(F)(F)F)n2c1	i	3%	6%	?	.	.
NC(=S)N/N=C/c1cccc(Br)c1	?	0%	-3%	8.2µM*	-4%	-7%
COc1cccc(CNC(=O)C23CN(Cc4ccccc4)CC2C(c2ccc([N+](=O)[O-])cc2)=NO3)c1 (centres undefined)	i	-3%	-3%	13µM*	0%	2%
O=C(Cc1ccccc1)Nc1cc(Cl)ccc1Sc1ccccc1	i	6%	26%	18µM*	-32%	-2%
CCN1CCN(c2nc3c(C)cccn3c(=O)c2/C=C(\C#N)C(=O)NCCOC)CC1	?	4%	-1%	i	6.5µM*	16µM*
OCC1(Cc2cccc(Cl)c2)CCCN(Cc2ccc(F)c(F)c2)C1 (centres undefined)	i	-29%	26µM*	i	-73%	?
COc1cccc(C(CC(=O)Nc2cccc3ccccc23)NC(=O)c2ccccc2)c1 (centres undefined)	i	?	?	5.8µM*	15%	5%
O=C(C1=C(O)C(=O)N(c2nc3ccc(Cl)cc3s2)C1c1ccco1)c1ccco1 (centres undefined)	i	-2%	-6%	?	-1%	13µM*
O=C(CSc1nc2ccccc2nc1Cc1ccccc1)N1CCc2ccccc21	i	.	.	i	.	.
CCOc1ccccc1NC(=O)CN(CCc1ccccc1)S(=O)(=O)c1ccc(C)cc1	i	.	.	i	.	.
CCOCCCNC(=O)c1ccc2c(=O)n(CCc3ccc(OC)c(OC)c3)c(=O)[nH]c2c1	i	.	.	i	.	.
SMILES	KB-3-1 cytotox	HT1080-NT tox	HT1080 IDH1KD tx	KB-V1 cytotox	SW480 rereplic	MCF10A rereplic
CCN(c1cccc(C)c1)S(=O)(=O)c1cc(Br)cc2c1N(C(C)=O)C(C)C2 (centres undefined)	i	.	.	i	.	.
Cc1ccc(-n2nnnc2SCC(=O)N2CCc3ccccc3C2)c(C)c1	i	6%	1%	7.3µM*	9%	-3%
CCN(CC)C(=O)Cn1c(=O)n(-c2ccc(Cl)cc2)c(=O)c2c3c(sc21)CCCCC3	i	.	.	i	.	.
CCc1ccccc1NC(=O)CN1CCCN(Cc2cc(C)ccc2C)S1(=O)=O	i	.	.	i	.	.
Cc1cc(C)c(OCC(=O)Nc2nc3ccccc3[nH]2)c(C)c1	i	1%	2%	i	-29%	0.82µM*
COc1ccc(-c2cc(Cl)cc3c(=O)c4ccccc4n(C)c23)cc1F	i	6%	16%	i	18µM*	?
COCCCNC(=O)CSc1c2c(nc3ccc(Cl)cc13)CCCC2	i	?	?	i	0%	23µM*
COc1ccccc1NS(=O)(=O)c1cc(NC(=O)C2CCC2)ccc1N1CCCCC1	i	-3%	1%	i	-12%	3%
CCCCCCCCCCCC[n+]1ccc(C)c2ccccc21	4.1µM*	.	.	i	.	.
CCc1ccc(C2NC(=S)NC3=C2C(=O)N(c2ccccc2OC)C(c2ccc(CC)cc2)N3)cc1 (centres undefined)	i	1%	-3%	?	?	?
COc1cc(-c2nnc(SCCOc3ccc(Cl)cc3C)o2)cc(OC)c1OC	i	.	.	i	.	.
COc1ccc(-c2ccc3c(c2)S(=O)(=O)c2cccc(C(=O)NCc4cccc(OC(F)(F)F)c4)c2C3=O)cc1OC	i	6%	-2%	i	10%	1.8µM*
CC(C)CN(Cc1cc(=O)oc2cc(-c3ccccc3)c(O)cc12)CC(C)C	?	26µM*	?	i	14%	?
CCCCc1c(-c2ccccc2)ncn1CCc1ccccc1OC	?	?	?	10µM*	.	.
COc1ccc(NS(=O)(=O)c2ccc(OC)c(NC(=O)CCC3CCCCC3)c2)cc1	i	-1%	10%	12µM*	-57%	15%
CN(C)CCNC(=O)c1cc2c(s1)-c1ccccc1OC2	i	?	?	i	6%	?
CC(C)c1ccc(C2NC(=O)NC3=C2CCc2ccccc23)cc1 (centres undefined)	15µM*	-2%	-12%	18µM*	0%	?
COC(=O)c1ccc2c(c1)C(C)(C)C(/C=C/c1ccc(O)cc1)=[N+]2C	?	5µM*	2.8µM*	6.3µM*	6.3µM*	7.1µM*
